Assay results from PubChem BioAssay (NCATS).
Records with an inconclusive call do not appear. Activity calls are given as the source filed them. Calls follow the shape of the dose curve; as a rule, active = well fitted cell-killing curve with a large enough effect; inconclusive = small, poorly fitted or top-dose-only effect, or effect the other way; inactive = no such curve, though single readings can be large or run the other way.

experiment: qHTS assay to identify small molecule inhibitors of chordoma cells - UCH-1 (AID 1259355); conditions: UCH-1 chordoma viability, CellTiter-Glo, 48 h, combination, with auranofin plus four topoisomerase inhibitors; series mostly up to 46.1 µM; activity, negative = inhibition: at the top concentration; also: nearly all actives have a fitted effect of over 55% in size
Procedure, shortened: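 Seed 800 cells per well; incubate overnight at 37 C, 5% CO2. Add test compounds (15 concentrations), then the auranofin–topoisomerase-agent combination. Incubate 48hr, add CellTiter-Glo, wait 30min, read luminescence.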
% is scaled to controls: 0 for no effect and ±100 for the full control effect.

| SMILES | activity, negative = inhibition |
| --- | --- |
| CC(=O)O[C@@H]1CC2CCC1(C)C2(C)C (stereo partly specified) | 1.08% (inactive) |
| O=C(CCCN1CCN2CCCC2C1)c1ccc(F)cc1 (stereo unspecified) | -3.23% (inactive) |
| CCc1ncnc2cc(OC)c(OC)cc12 | -17.1% (inactive) |
| O=C(NNCS(=O)(=O)O)c1ccncc1 | -8.79% (inactive) |
| O=C1c2c(O)cccc2[C@H]([C@@H]2O[C@H](CO)[C@@H](O)[C@H](O)[C@H]2O)c2cc(CO)cc(O)c21 | -14.7% (inactive) |
| O=C(CO)[C@@H](O)[C@H](O)[C@@H](O)C(=O)O | -25.5% (inactive) |
| NC(=O)CC[C@@H]1NC(=O)[C@H](Cc2ccccc2)NC(=O)[C@H](Cc2ccc(O)cc2)NC(=O)[C@@H](N)CSSC[C@@H](C(=O)N2CCC[C@H]2C(=O)N[C@@H](CCCN=C(N)N)C(=O)NCC(N)=O)NC(=O)[C@H](CC(N)=O)NC1=O | -4.7% (inactive) |
| CC(=O)N[C@@H]1C(O[C@H]2O[C@H](C(=O)O)C(O)[C@H](O)[C@H]2O)[C@H](O)[C@@H](CO)O[C@H]1O[C@@H]1C(C(=O)O)O[C@@H](O[C@H]2[C@H](O)[C@@H](CO)OC(O)[C@@H]2NC(C)=O)[C@H](O)[C@H]1O (stereo partly specified) | -0.149% (inactive) |
| CC(C)[C@@H]1CC[C@@H](C)C[C@H]1OC(=O)c1ccccc1O | -0.806% (inactive) |
| COc1ccc(/C=C/C(=O)OCCC(C)C)cc1 | 1.53% (inactive) |
| CC(C)N1CCN(c2ccc(OC[C@H]3CO[C@](Cn4cncn4)(c4ccc(Cl)cc4Cl)O3)cc2)CC1 | -20.7% [at 20.6 µM] (inactive) |
| CCCCCCCCCCCCCCCCCC[N+](C)(C)CCC[Si](OC)(OC)OC | 9.36% (inactive) |
| COc1ccc2nc(NC(=O)Nc3ccccc3)sc2c1 | -12.2% (inactive) |
| C[C@]12CCC(=O)C[C@@H]1CC[C@@H]1[C@@H]2CC[C@]2(C)C=CC[C@@H]12 | -5.02% (inactive) |
| C=CC[N+]1([C@H]2C[C@H]3[C@@H]4CC[C@H]5C[C@H](O)[C@@H](N6CCOCC6)C[C@]5(C)[C@H]4CC[C@]3(C)[C@H]2OC(C)=O)CCCC1 | -6.09% (inactive) |
| C[C@@](Cc1ccc(O)c(O)c1)(NN)C(=O)O | 20.2% (inactive) |
| OCCCNc1ccccc1 | -0.609% (inactive) |
| CCCCCCCCCCCC(=O)OC[C@@H](O)C1OC[C@H](O)[C@H]1O (stereo partly specified) | -10.3% (inactive) |
| NC(=O)OCC(O)COc1ccc(Cl)cc1 (stereo unspecified) | -19.1% [at 20.6 µM] (inactive) |
| COc1ccc(-c2noc(CC(=O)O)c2-c2ccc(OC)cc2)cc1 | 0.728% (inactive) |
| O=C[C@H](O)[C@@H](O)[C@@H](O)[C@H](O)CO | -12.6% (inactive) |
| C=N[C@@H](C(=O)N[C@@H]1C(=O)N2[C@@H]1SC(C)(C)[C@@H]2C(=O)O)c1ccccc1 | -2.1% (inactive) |
| NC(Cc1ccccc1)C(=O)O (stereo unspecified) | -7.12% (inactive) |
| CO[C@H]1C[C@H](O[C@@H]2/C(C)=C/C[C@@H]3C[C@@H](C[C@]4(CC[C@H](C)[C@@H](C5CCCCC5)O4)O3)OC(=O)[C@@H]3C=C(C)/C(=N/O)[C@H]4OC/C(=C\C=C\[C@@H]2C)[C@]43O)O[C@@H](C)[C@@H]1O | -22.6% (inactive) |
| CC1(C)S[C@@H]2[C@H](NC(=O)C3(N)CCCCC3)C(=O)N2[C@H]1C(=O)O | -15% (inactive) |
| CO/N=C(\C(=O)N[C@@H]1C(=O)N2C(C(=O)O)=C(CSc3nc(C)c(CC(=O)O)s3)CS[C@H]12)c1csc(N)n1 | 9.48% (inactive) |
